Drawing on ChEMBL document CHEMBL3988442, “University of Dundee, Small-Polar-MMV Screening Library” (2021), this text covers Percent Effect for three compounds.

The target of assay [1] is T1, Aspartate--tRNA(Asp/Asn) ligase (Mycobacterium tuberculosis (strain ATCC 25618 / H37Rv)) (UniProt P9WFW3). Note: in the data most compounds retested in dose-response had high values.
T1 sequence (whole entry): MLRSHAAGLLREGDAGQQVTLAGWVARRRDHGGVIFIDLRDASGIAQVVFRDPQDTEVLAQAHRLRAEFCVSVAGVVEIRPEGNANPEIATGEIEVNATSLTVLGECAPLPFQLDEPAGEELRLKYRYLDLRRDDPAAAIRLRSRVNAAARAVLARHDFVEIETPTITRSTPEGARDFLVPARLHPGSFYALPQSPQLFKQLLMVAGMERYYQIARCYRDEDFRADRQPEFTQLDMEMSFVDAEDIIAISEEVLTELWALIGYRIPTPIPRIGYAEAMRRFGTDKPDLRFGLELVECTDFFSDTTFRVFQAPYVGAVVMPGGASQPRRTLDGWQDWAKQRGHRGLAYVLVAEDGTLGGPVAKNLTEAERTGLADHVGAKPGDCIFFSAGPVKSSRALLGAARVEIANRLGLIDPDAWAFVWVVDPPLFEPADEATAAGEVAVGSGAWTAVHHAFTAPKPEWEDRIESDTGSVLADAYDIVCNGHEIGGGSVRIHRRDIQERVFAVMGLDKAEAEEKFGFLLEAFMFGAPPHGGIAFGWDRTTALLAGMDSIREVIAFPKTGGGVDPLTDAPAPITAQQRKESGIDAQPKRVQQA
Nature of the assay: Assay for Asp RNA synthetase-1 from Mycobacterium tuberculosis. It counts as functional. Also noted: scale not given: direction of the effect not stated beside the values. The note with it: 30 µM.

For assay [2], the target named is Shiga toxin 2 (Escherichia coli O157:H7) (UniProt P09385+P09386). Put plainly: E. coli 0.157:H7 Shiga Toxin SOP - stx2 screening assay. It counts as functional. More on the design: scale not given: direction of the effect not stated beside the values. The note with it: 30 µM.

Take `COC(=O)c1ccc2ccn(CC3CCCO3)c(=O)c2c1` (stereo unspecified): the Percent Effect in assay [1] turned out to be 7.1%; in assay [2], 6.53%.

Turning to `O=C(NCCc1cccs1)[C@H]1CO[C@H]2CCNC[C@H]2C1`, the figures for the Percent Effect in assay [1] and in assay [2] were 2.09% and 2.12%, respectively.

As to `Cc1ccccc1N1CC2(CCN(S(=O)(=O)C3CC3)C2)CC1=O` (stereo unspecified), the Percent Effect in assay [1] is -1.07%; in assay [2] it was -4%.
